In PubChem BioAssay (NCATS):
Inconclusive results are not listed. Active and inactive are the calls of the source. Calls come from the whole dose curve; as a rule, active = well fitted curve in the direction sought with a large enough effect; inconclusive = small, poorly fitted or top-dose-only effect, or another doubt; inactive = no such curve, though single readings can be large; an effect the other way counts as inactive or inconclusive. Where a SMILES comes first, the peptide text is derived from it. The star is where a group is joined. Cbz = O=C(OCc1ccccc1)*; CH2F = FC*

tested on: Nanoluciferase (engineered Oplophorus gracilirostris luciferase); test: Primary Nanoluciferase (NLuc) qHTS assay for identification of artifact compounds. (AID 1845222); conditions: NLuc-conditioned medium, Nano-Glo luminescence, 5 min; series mostly up to 54.1 µM; activity, negative = inhibition: at the top concentration;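 note: NLuc secreted into diluted conditioned medium of S16 cells; 0% = DMSO and -100% = no enzyme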
In short: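 S16 cell supernatant NLuc, 1:55; cpds qHTS; 15 min RT dark; Nano-Glo substrate 1:100, 5 min; luminescence; Hill fit of % inhibition.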

| Compound | activity, negative = inhibition |
| --- | --- |
| CC(=O)OC1CCC2(C)C(CCC3(C)C2CC=C2C4CC(C)(C)CCC4(C)CCC23C)C1(C)C(=O)O (stereo not drawn) | 3.75% [at 25.7 µM] (inactive) |
| C[C@@H]1[C@H](O)[C@@H]2OC(=O)C3=C2[C@H](CCC3)[C@@]12C[C@@H](c1ccoc1)OC2=O | 0% (inactive) |
| C[C@@H]1CC[C@]2(C(=O)O)CC[C@]3(C)C(=CCC4[C@@]5(C)C[C@@H](O)[C@@H](O)C(C)(C)C5CC[C@]43C)C2[C@]1(C)O (stereo partly drawn) | 2.31% [at 25.7 µM] (inactive) |

tested on: not listed separately; test: Primary redox qHTS assay for identification of artifact compounds. (AID 1845223); conditions: Amplex Red/HRP redox cycling with DTT, fluorescence; series mostly up to 53.8 µM; redox activity (% of DA3003): at the top concentration;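 note: 0% = DMSO and 100% = reference compound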
In short: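 Amplex Red (25 uM) and HRP (250 mU/mL) in HBSS, with compounds for 15 min, then 250 uM DTT for 30 min, room temperature, dark. Fluorescence 525/598 nm read; normalized to DMSO and 10 uM DA3003; Hill fit.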

| Compound | redox activity (% of DA3003) |
| --- | --- |
| CC1=C2C(=O)C=C(CO[C@@H]3O[C@H](CO)[C@@H](O)[C@H](O)[C@H]3O)[C@@H]2[C@H]2OC(=O)[C@H](C)[C@@H]2[C@@H](O)C1 | -18.6% [at 25.6 µM] (inactive) |
| C/C(=C\CO)CC/C=C(\C)C(=O)O[C@@H]1O[C@H](CO)[C@@H](O)[C@H](O)[C@H]1O | -0.228% (inactive) |
| C=C[C@@]1(C)CCC2=C([C@H]1OC(C)=O)[C@H](OC(C)=O)CC1[C@](C)(C(=O)OC)CC[C@H](OC(C)=O)[C@]21C (stereo partly drawn) | 13.8% [at 25.6 µM] (inactive) |
| COc1cc2c(c(OC)c1O)C(c1ccc(O)cc1)C1C(=O)OC3C(COC(=O)C1=C2)OC(CO)(OC1OC(COC(=O)/C=C/c2ccc(OC4OC(C)C(O)C(O)C4O)cc2)C(O)C(O)C1O)C3O (stereo not drawn) | 0.553% [at 11.5 µM] (inactive) |
| O=C(O)/C=C/c1ccc2occc2c1O[C@@H]1O[C@H](CO)[C@@H](O)[C@H](O)[C@H]1O | -15.8% (inactive) |
| C[C@]1(OC(=O)/C=C\c2ccc(O)cc2)C[C@@H](O)[C@]2(O)C=CO[C@@H](O[C@@H]3O[C@H](CO)[C@@H](O)[C@H](O)[C@H]3O)C12 (stereo partly drawn) | 10.7% [at 25.6 µM] (inactive) |
| COc1ccc(CC(=O)NCc2ccccc2-c2ccccc2C(=O)NCCc2cccnc2)cc1 | 14.8% (inactive) |
| O=C(/C=C/c1ccc(O)c(O)c1)OC[C@H]1O[C@@H](OC2CCCCC2O)[C@H](O)[C@@H](O)[C@@H]1O (stereo partly drawn) | -3.13% [at 25.6 µM] (inactive) |
| CCOC(=O)c1ccc(NC2CCCCC2)c(N)c1 | -4.83% (inactive) |
| CC1CCC2(NC1)OC1C(O)C3C4CCC5CC(O[C@@H]6O[C@H](CO)[C@@H](O)[C@H](O)[C@H]6O[C@@H]6O[C@@H](C)[C@H](O)[C@@H](O)[C@H]6O)CCC5(C)C4CCC3(C)C1C2C (stereo partly drawn) | -1.89% [at 25.6 µM] (inactive) |
| Cc1nnc(-c2ccc3occ(-c4ccc(S(C)=O)cc4)c3c2)o1 (stereo not drawn) | 8.34% (inactive) |
| CCOc1nc2c(N)ncnc2n1CC | -0.909% (inactive) |
| CC(C)=CC1C[C@](C)(O)[C@@H]2[C@H]3CCC4[C@@]5(C)CC[C@H](O[C@@H]6OC[C@H](O)[C@H](O[C@@H]7O[C@H](CO[C@@H]8O[C@H](CO)[C@@H](O)[C@H](O)[C@H]8O)[C@@H](O)[C@H](O)[C@H]7O)[C@H]6O[C@@H]6O[C@@H](C)[C@H](O)[C@@H](O)[C@H]6O)C(C)(C)[C@@H]5CC[C@@]4(C)[C@@]34CO[C@@]2(C4)O1 (stereo partly drawn) | 14.6% [at 11.5 µM] (inactive) |
| C=C1CC2C3(C)C(O)CC(=O)C(C)(C)C3C(O)C(OC(C)=O)C2(C)C2C(=O)OC(C)(C(=O)OC)C(=O)C12C (stereo not drawn) | -2.78% [at 25.6 µM] (inactive) |
| O=C(/C=C/c1ccc(O)c(O)c1)O[C@H]1[C@H](OC2CCCCC2O)O[C@H](CO)[C@@H](O)[C@@H]1O (stereo partly drawn) | -6.37% [at 25.6 µM] (inactive) |
| COC(=O)[C@H](Cc1ccc([N+](=O)[O-])cc1)NC(=O)c1cccc2ccccc12 | -6.56% (inactive) |
| CCC(C)/C=C(C)/C=C/C1=CC2=C(Cl)C(=O)C(C)(O)C(=O)C2(O)C(OC)O1 (stereo not drawn) | 13.9% [at 25.6 µM] (inactive) |
| C/C(CO)=C1/CCC23COC(C2)C(O)(C(=O)O)CCC13 (stereo not drawn) | -9.45% (inactive) |
| CC1CCCCCCCc2cc(O)cc(O)c2C(=O)O1 (stereo not drawn) | 8.18% (inactive) |
| CC1(C)CC[C@]2(C(=O)O[C@@H]3O[C@H](CO)[C@@H](O)[C@H](O)[C@H]3O)CC[C@]3(C)C(=CCC4[C@@]5(C)CC[C@H](O[C@@H]6O[C@H](C(=O)O)[C@@H](O[C@@H]7O[C@H](CO)[C@@H](O)[C@H](O)[C@H]7O)[C@H](O)[C@H]6O)C(C)(C)C5CC[C@]43C)C2C1 (stereo partly drawn) | 3.95% [at 11.5 µM] (inactive) |

| Compound | redox activity (% of DA3003) |
| --- | --- |
| CC(C)c1ccc2c(c1)CCC1[C@](C)(C(=O)O)CCC[C@]21C (stereo partly drawn) | 14.9% (inactive) |
| COC(=O)C(CC1(OC(=O)C(C)C)c2ccccc2N2C(=O)C(C)(C)N(O)C21)n1cnc2ccccc2c1=O (stereo not drawn) | -0.197% [at 25.6 µM] (inactive) |
| O=C(Nc1ccn(Cc2c(F)cccc2C(F)(F)F)n1)c1c(F)cccc1F | -0.702% [at 11.5 µM] (inactive) |
| COC(=O)CC[C@H](NC(=O)[C@H](CC(C)C)NC(=O)OCc1ccccc1)C(=O)N[C@@H](Cc1cnc[nH]1)C(=O)N[C@@H](CC(=O)OC)C(=O)CF (Cbz-LE(OMe)HD(OMe)-CH2F) | -3.22% [at 11.5 µM] (inactive) |
| CC(=O)O[C@@H]1[C@@H](O)[C@H](C)O[C@@H](O[C@H]2[C@@H]3C=CO[C@@H](O[C@@H]4O[C@H](CO)[C@@H](O)[C@H](O)[C@H]4OC(C)=O)[C@@H]3[C@@]3(CO)O[C@@H]23)[C@@H]1OC(=O)/C=C/c1ccc(O)cc1 | 13.4% [at 25.6 µM] (inactive) |
| C=C1CC/C=C(/CO)C(=O)C[C@@H]2[C@@H]1C[C@@]2(C)COC(C)=O | -5.81% (inactive) |
| COc1ccc(CCc2nc3cc(-c4c(C)noc4C)ccc3n2C[C@H](C)N2CCOCC2)cc1Cl | 5.71% (inactive) |
| O=C(O)c1cc(C(F)(F)F)ccc1N1CC[C@H](OCc2ccccn2)C1 | -2.66% (inactive) |
| CC/C=C/C(O)C(O)C1=C(C)C(=O)C2(O1)C(=O)NC(OC)(C(=O)c1ccccc1)C2O (stereo not drawn) | -11.7% [at 25.6 µM] (inactive) |
| CC1CC2OCC3(O)CCC(O)C(C14CC(c1ccoc1)OC4=O)C23CO (stereo not drawn) | -8.99% (inactive) |
| CN[C@H](CNC(=O)N1CCC[C@@H]([C@@H](OCCNC(=O)OC)c2cccc(Cl)c2)C1)C[C@H]1CCCOC1 | 13.9% (inactive) |
| O=C(OC1C=C(CO)C2C(OC3OC(CO)C(O)C(O)C3O)OC=CC12O)c1ccc(O)cc1 (stereo not drawn) | -17.7% [at 25.6 µM] (inactive) |
| C[C@H]1CC[C@@]2(OC1)O[C@H]1CC3C4CC[C@H]5C[C@@H](O[C@@H]6O[C@H](CO)[C@H](O[C@@H]7O[C@H](CO)[C@@H](O)[C@H](O[C@@H]8OC[C@@H](O)[C@H](O)[C@H]8O)[C@H]7O[C@@H]7O[C@H](CO)[C@@H](O)[C@H](O)[C@H]7O)[C@H](O)[C@H]6O)[C@H](O)C[C@]5(C)C4=CC(=O)[C@]3(C)[C@H]1[C@@H]2C (stereo partly drawn) | 3.4% [at 11.5 µM] (inactive) |
| Cc1ccc2[nH]c(=O)c(C3=NN(C(=O)CCC(=O)O)C(c4ccc(Br)cc4)C3)c(-c3ccccc3)c2c1 (stereo not drawn) | -1.55% (inactive) |
| CC(=O)OC1CC2(C)C(CCC(C)C23Cc2c(O)cc4c(c2O3)CNC4=O)C(C)(C)C1O (stereo not drawn) | 7.34% [at 25.6 µM] (inactive) |
| COc1cc(C2CC(=O)Nc3c2cc(Br)c2ccccc32)cc(OC)c1OC (stereo not drawn) | -2.42% (inactive) |
| O=C(O)CCc1c(C(=O)O)[nH]c2cc(Cl)cc(Cl)c12 | -0.091% [at 25.6 µM] (inactive) |
| CC(=O)OC1CCC2(C)C(CCC3(C)C2CC=C2C4CC(C)(C)CCC4(C)CCC23C)C1(C)C(=O)O (stereo not drawn) | -4.44% [at 25.6 µM] (inactive) |
| C[C@@H]1[C@H](O)[C@@H]2OC(=O)C3=C2[C@H](CCC3)[C@@]12C[C@@H](c1ccoc1)OC2=O | 0.466% (inactive) |
| C[C@@H]1CC[C@]2(C(=O)O)CC[C@]3(C)C(=CCC4[C@@]5(C)C[C@@H](O)[C@@H](O)C(C)(C)C5CC[C@]43C)C2[C@]1(C)O (stereo partly drawn) | 6.83% [at 25.6 µM] (inactive) |
